Screening data: PubChem, National Center for Advancing Translational Sciences (NCATS)
HT1080 IDH1KD tx = kills HT-1080 cells with IDH1 knockdown; Potency, µM (doses to about 46.1 µM), hits mostly cytotoxic; HT-1080 IDH1 knockdown viability, ATP luminescence, 48 h; actives 2% (n = 360,000); AID 686971
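CellTiter-Glo luminescence after 48 h compound exposure at 37 degrees C of IDH1-knockdown HT-1080 cells in 5% FBS RPMI. %Activity scaled between DMSO wells and cell-free media wells, with curves fitted and assigned curve classes.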
KB-V1 MDR tox = kills drug-selected multidrug resistant KB-V1 cells; AID 1347076; Potency, µM (doses to about 46.1 µM), hits mostly cytotoxic; KB-V1 MDR cells viability, CellTiter-Glo, 72 h; actives 3.4% (n = 400,000); further: nearly all actives have a fitted effect of over 60% in size
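KB-V1 cells (P-gp-expressing MDR subline of KB-3-1) in phenol-red-free DMEM with 10% FBS were exposed to library compounds over a concentration series for 72 h at 37 degrees C. Viability read by CellTiter-Glo luminescence; concentration-effect curves fitted after normalization.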
SW480 rereplic = DNA re-replication induction in SW480 cells; SW480 DNA re-replication, Hoechst DNA content imaging, 48 h; Potency, µM (top dose mostly 46.1 µM), usual class: activators; actives 1.8% (n = 340,000); further: nearly all actives have a fitted effect of over 55% in size
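Readout is total intensity of Hoechst-stained nuclei, excited at 405 nm and collected at 500-530 nm. Compound treatment lasted 48 hr at 37 C in 5% CO2 before staining.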
MCF10A rerep = DNA re-replication induction in MCF 10a cells; MCF 10A DNA re-replication, Hoechst nuclear intensity, 48 h; Potency, µM (top dose mostly 46.1 µM), most hits filed as activators; actives 2.9% (n = 350,000); AID 624296; further: nearly all actives have a fitted effect of over 50% in size
HT1080NT lethal = kills 2HG-producing HT-1080-NT fibrosarcoma cells. Potency, µM (top dose mostly 46.1 µM), usual class: cytotoxic. HT-1080-NT fibrosarcoma viability, CellTiter-Glo ATP luminescence, 48 h. actives 1.6% (n = 360,000);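 further: NT is the 2HG producing partner of a matched IDH1 knockdown line; nearly all actives have a fitted effect of over 55% in size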
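Compounds were tested in concentration-response format on HT-1080-NT cells for 48 hours at 37 degrees C. Cell viability came from CellTiter-Glo luminescence; curves were classified by r2, response magnitude and activity.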
KB-3-1 tox = kills parental KB-3-1 adenocarcinoma cells; KB-3-1 viability, CellTiter-Glo ATP luminescence, 72 h; actives 1.4% (n = 400,000); Potency, µM (top dose mostly 46.1 µM), hits mostly cytotoxic; AID 1347075; further: nearly all actives have a fitted effect of over 60% in size
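Cytotoxicity measured as CellTiter-Glo luminescence after 72 h at 37 C. Compound titrations were pinned onto drug-naive KB-3-1 parental adenocarcinoma cells grown in DMEM with 10% FBS, and normalized data fitted to concentration-response curves.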
Large screens that a line does not name were inactive; ! = not confirmed by another sample. Shown are actives, neighbours in structure and some others; about 7.9% of the full set was active somewhere. The call rests on the fitted dose curve; in most records, active means well fitted curve in the direction sought with a large enough effect; inconclusive means small, poorly fitted or top-dose-only effect, or another doubt; inactive means no such curve, though single readings can be large; an effect the other way counts as inactive or inconclusive.

O=C(NCCOc1ccc(Cl)cc1)C(=O)NCC1CCCO1 (stereo unspecified)	none
Oc1c(Br)cc(Br)cc1CNc1ccc(F)cc1	HT1080 IDH1KD tx inconclusive, MCF10A rerep inconclusive, HT1080NT lethal inconclusive
O=C(Nc1ccc(Cl)c(Cl)c1)C1C2C=CC3(O2)C1C(=O)N(CCN1CCCCC1)C3C(=O)NC1CCCCC1 (stereo unspecified)	HT1080 IDH1KD tx inconclusive, SW480 rereplic inconclusive, MCF10A rerep inconclusive, HT1080NT lethal 20.6µM
CN(C)CCNC(=S)Nc1cccc(Cl)c1	KB-3-1 tox inconclusive
Cc1ccc(OCCCCn2cnc3ccccc32)c(C)c1	KB-V1 MDR tox inconclusive
COC(=O)Cn1c(=NC(=O)c2cc(-c3cccs3)nc3ccccc23)sc2cc(S(N)(=O)=O)ccc21	HT1080 IDH1KD tx inconclusive, KB-V1 MDR tox inconclusive, SW480 rereplic inconclusive, MCF10A rerep 7.3µM
CC(C)(C)c1ccc(-n2ncc3c2CCCC3NC(=O)CCN2CCCC2=O)cc1 (stereo unspecified)	HT1080 IDH1KD tx 18µM, HT1080NT lethal inconclusive
O=C(CN1CCOCC1)Nc1ccc2c(c1)OC(F)(F)O2	MCF10A rerep inconclusive
CCOc1cccc(/C=N/Nc2ccc(S(=O)(=O)N(CC)CC)cn2)c1O	HT1080 IDH1KD tx 2.59µM, KB-V1 MDR tox inconclusive, SW480 rereplic inconclusive, MCF10A rerep 5.17µM, HT1080NT lethal inconclusive
CCNc1ccc(S(=O)(=O)C(F)(F)F)cc1NC(=O)C12CCC(CC1)C2	HT1080 IDH1KD tx inconclusive
COc1ccc(OC)c(NC(=O)c2cnc(Nc3ccccc3OC)c3ccccc23)c1	HT1080 IDH1KD tx inconclusive, KB-V1 MDR tox 6.5µM, SW480 rereplic 3.3µM, HT1080NT lethal inconclusive, KB-3-1 tox 7.3µM
CCOC(=O)c1cnc2c(cnn2C)c1NCCC(O)C(F)(F)F (stereo unspecified)	KB-V1 MDR tox 6.5µM
COc1ccc(-c2n[nH]c(=S)n2/N=C/C=C/c2ccccc2OC)cc1	KB-V1 MDR tox 18µM, SW480 rereplic inconclusive, MCF10A rerep 4.6µM, KB-3-1 tox 10µM
COc1ccc(NC(C)=O)cc1CNC(=O)COc1ccccc1C(=O)Nc1cccc(C)c1C	KB-V1 MDR tox inconclusive
O=C(CCS(=O)(=O)c1ccccc1)OCc1ccc([N+](=O)[O-])cc1	none
CCc1ccc2oc(C(=O)Nc3cc(C)ccc3C)cc(=O)c2c1	none (no result: HT1080 IDH1KD tx, SW480 rereplic, MCF10A rerep, HT1080NT lethal)
O=C(C1COc2ccccc2O1)N1CCN(c2nc3ccc([N+](=O)[O-])cc3s2)CC1 (stereo unspecified)	none
COc1ccccc1CNC(=O)CN1C(=O)CCn2nc(-c3ccccc3)cc21	none (no result: HT1080 IDH1KD tx, SW480 rereplic, MCF10A rerep, HT1080NT lethal)
Cc1cc(C)c2oc(-c3cccc(NC(=O)c4ccc(Br)o4)c3)nc2c1	none (no result: HT1080 IDH1KD tx, SW480 rereplic, MCF10A rerep, HT1080NT lethal)
CC1CCN(S(=O)(=O)c2ccc(NC(=O)CN3CCCC3)cc2)CC1	MCF10A rerep 9.2µM
c1ccc(-c2c[n+]3c(n2-c2ccccc2)CCC3)cc1	HT1080 IDH1KD tx inconclusive, HT1080NT lethal 21µM, KB-3-1 tox inconclusive
CCn1nc(C)c(/C=N/NC(=O)Cn2nnc(N)n2)c1C	none
CC(Oc1ccc2c(c1)c1ccnc3c4ccccc4c(=O)n2c13)C(=O)NCCN1CCOCC1 (stereo unspecified)	SW480 rereplic inconclusive, MCF10A rerep 1.6µM
COc1ccccc1N1CCN(C(=O)c2cc3cc(Br)ccc3oc2=O)CC1	none
CN(CC(=O)Nc1cccc(F)c1)C(=O)c1ccc(COc2ccccc2)o1	KB-V1 MDR tox 21µM
COc1ccc(S(=O)(=O)N(C)C)cc1NCC(=O)Nc1cccc2ccccc12	none
COc1ccccc1Cn1c(C)c(C(=O)NCc2ccc(C#N)cc2)sc1=O	KB-V1 MDR tox 16.4µM (no result: SW480 rereplic, MCF10A rerep)
CCN(CC)CCCN(Cc1cc2cc(OC)ccc2[nH]c1=O)C(=O)Nc1ccc(F)cc1	HT1080 IDH1KD tx inconclusive, SW480 rereplic inconclusive, MCF10A rerep 2.9µM, HT1080NT lethal inconclusive
CCC1CCC2(CC1)NC(=O)N(CC(=O)Nc1cccc(S(=O)(=O)N(C)c3ccccc3)c1)C2=O (stereo unspecified)	HT1080 IDH1KD tx inconclusive, HT1080NT lethal inconclusive, KB-3-1 tox inconclusive
COC(=O)[C@@]1(Cc2ccc(F)cc2)[C@H]2c3cc(C(=O)N(C)C)n(Cc4ccsc4Br)c3C[C@H]2CN1C(=O)c1ccccc1	HT1080 IDH1KD tx inconclusive, KB-V1 MDR tox 21µM, HT1080NT lethal inconclusive, KB-3-1 tox inconclusive (no result: SW480 rereplic, MCF10A rerep)
N/C(=N\NC(=O)Nc1ccccc1)c1ccccn1	MCF10A rerep inconclusive
COc1cccc(NC(=O)CCc2nc(-c3cccs3)no2)c1	HT1080 IDH1KD tx inconclusive, HT1080NT lethal 7.3µM
C/C(=N/Nc1ccc(C(=O)O)cc1)c1ccc2c(c1)Nc1ccccc1S2	SW480 rereplic 18µM, MCF10A rerep 16µM
CN(C)c1ccccc1C(=O)c1ccccc1N(C)C	HT1080 IDH1KD tx 4.61µM, KB-V1 MDR tox inconclusive, SW480 rereplic 8.2µM, MCF10A rerep 4.11µM, HT1080NT lethal inconclusive, KB-3-1 tox 4.61µM
CC(C)Nc1nc2nonc2nc1Nc1ccccc1	HT1080 IDH1KD tx inconclusive, KB-V1 MDR tox inconclusive, MCF10A rerep inconclusive, KB-3-1 tox 18.4µM
Cn1c(=O)n(CC(=O)O)c(=O)c2c1nc1n2CCCN1CCc1ccccc1	none
Cc1ccccc1NNC(=O)C(=O)NNc1ccccc1C	HT1080 IDH1KD tx 18µM, MCF10A rerep inconclusive, KB-3-1 tox inconclusive
C=C(C)C(=O)OC1(C(F)(F)F)Oc2cc(C)ccc2NC1=O (stereo unspecified)	HT1080 IDH1KD tx inconclusive, SW480 rereplic inconclusive, MCF10A rerep 16.4µM, HT1080NT lethal inconclusive
COc1ccc(C2Nc3ccccc3C(=O)N2c2ccc(F)cc2)cc1CSc1ccccn1 (stereo unspecified)	MCF10A rerep inconclusive
Cc1cccc2cc3c(NC(=O)C(C)(C)C)nn(CC(C)C)c3nc12	SW480 rereplic 21µM, MCF10A rerep inconclusive
CCOc1cc(CNCCc2ccc(S(N)(=O)=O)cc2)cc(Cl)c1OCc1ccccc1	HT1080 IDH1KD tx 18µM, KB-V1 MDR tox inconclusive, SW480 rereplic inconclusive, HT1080NT lethal 14µM
C=CCN=c1scc(-c2ccccc2)n1/N=C/c1ccccn1	HT1080 IDH1KD tx 18µM, KB-V1 MDR tox 7.3µM!, SW480 rereplic inconclusive, MCF10A rerep inconclusive, HT1080NT lethal 18µM, KB-3-1 tox 1.5µM!
CN(C)CCNC(=O)c1onc(CSc2ccncc2)c1C(=O)NCCN(C)C	none
C#CC(=O)N(c1ccc(OC)c(OC)c1)C(C(=O)NC1CCCC1)c1cccs1 (stereo unspecified)	HT1080 IDH1KD tx 0.58µM, SW480 rereplic inconclusive, MCF10A rerep inconclusive, HT1080NT lethal 0.12µM
COc1ccc(N(CC(O)CN2C(=O)NC(C)(C)C2=O)S(=O)(=O)c2ccccc2)cc1 (stereo unspecified)	none
CCN1C(=O)c2cccc3c(Cl)ccc(c23)C1=O	SW480 rereplic inconclusive
Cc1cc(C(=O)NCc2ccccc2)c2c(C)nn(-c3cccc(Cl)c3C)c2n1	none (no result: HT1080 IDH1KD tx, SW480 rereplic, MCF10A rerep, HT1080NT lethal)
CC(C)C[C@H](NC(=O)OC(C)(C)C)c1n[nH]c(=S)n1N	none
